For eight compounds, growth results are on record in PubChem BioAssay (NCI).

Among the test systems are NCI-H23 lung; NCI-H226 lung; NCI-H322M lung; NCI-H460 lung; HOP-92 NSCLC; NCI-H522 lung; A549/ATCC NSCLC; 786-0 renal; COLO 205 colon; DU-145 prostate; K-562 leukemia; MALME-3M melanoma; MDA-MB-231 breast; RXF 393 renal; SF-268 CNS; SF-295 CNS; SF-539 CNS; UACC-257 melanoma; M14 melanoma.
Assay in all cases: NCI-60 one-dose screen, 48 h (100 = growth as untreated, 0 = no growth, -100 = all killed)
Holding throughout (conditions): 10 µM unless noted

Each structure is given as a SMILES string. This is part of a sample that, as a whole, favours compounds with a hit. Of some 83,000 tested, about 20% had one in any assay.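 96-well plates, one dose, 48 hours. Percent growth reported; active if below 10.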 A number with no mark means an inactive call. The source made the active and inactive calls.

For the compound `Brc1ccc(-c2[nH]ncc2-c2c[nH]c3ccccc23)cc1`, the growth in the test with NCI-H23 lung was 92.5%; with NCI-H226 lung it was 92.8%; with NCI-H322M lung, 99.7%; in the test with NCI-H460 lung, 98.1%; with HOP-92 NSCLC, 63.2%; in the test on NCI-H522 lung, 107%. In addition, the growth is 93.6% in the test on A549/ATCC NSCLC; 102% in the test with 786-0 renal; 109% in the test on COLO 205 colon; 108% with DU-145 prostate; 88.4% in the test on K-562 leukemia; 90.6% in the test with MALME-3M melanoma. The growth is 67.7% in the test on MDA-MB-231 breast; 103% in the test on RXF 393 renal; 89% in the test with SF-268 CNS; 96.2% in the test with SF-295 CNS; 93.3% in the test with SF-539 CNS; 91.6% in the test with UACC-257 melanoma. Besides, the growth in the test with M14 melanoma is 89.7%.

Consider `C=CCn1c2ccccc2c2c3c(c4c5ccccc5n(CC=C)c4c21)C(=O)N(O)C3=O`, for which the growth in the test with NCI-H23 lung is 24.2%; with NCI-H226 lung, -97.9% (active); in the test on NCI-H322M lung, 52.8%; with NCI-H460 lung, 8.86% (active); in the test with HOP-92 NSCLC, 77.2%; in the test with NCI-H522 lung, -62.5% (active). Also, the growth with A549/ATCC NSCLC is 37.7%; in the test with 786-0 renal it was 15.1%; in the test on COLO 205 colon it was 56.5%; with DU-145 prostate, 24.9%; in the test with K-562 leukemia, 27.3%; in the test on MALME-3M melanoma, 96.1%. In addition, the growth with MDA-MB-231 breast was 39.4%; in the test with RXF 393 renal, 42.2%; with SF-268 CNS, 33.7%; in the test with SF-295 CNS, 16.2%; in the test on SF-539 CNS, 2.86% (active); in the test with M14 melanoma, 17.2%.

For the compound `COc1ccc(-n2c(-c3ccccc3)c(-c3ccccc3)c3c(SCC(=O)N/N=C/c4ccc(Cl)cc4)ncnc32)cc1`, the growth was 68.2% in the test with NCI-H23 lung; 76.6% in the test with NCI-H226 lung; 97.2% with NCI-H322M lung; 66.8% in the test with HOP-92 NSCLC; 83.5% in the test on NCI-H522 lung; 93.1% with A549/ATCC NSCLC. Besides, the growth was 92.5% in the test on 786-0 renal; 104% in the test on COLO 205 colon; 95.4% in the test on DU-145 prostate; 80.7% in the test with K-562 leukemia; 107% with MALME-3M melanoma; 82.1% in the test on MDA-MB-231 breast. In addition, the growth is 97.3% in the test on RXF 393 renal; 88.5% in the test with SF-268 CNS; 92.9% in the test with SF-295 CNS; 93.8% with SF-539 CNS; 95.1% in the test on UACC-257 melanoma; 99.5% with M14 melanoma.

Turning to `COc1cccc(CC(C)=C(c2ccc(OCCN3CCCCC3)cc2)c2ccc(OCCN3CCCCC3)cc2)c1`, the growth with NCI-H23 lung was 58%; in the test with NCI-H226 lung, 79.8%; in the test on NCI-H322M lung it was 0.584% (active); in the test with NCI-H460 lung, -73.3% (active); in the test with HOP-92 NSCLC, -4.48% (active); in the test on NCI-H522 lung, -75% (active). In addition, the growth in the test on A549/ATCC NSCLC was 2.38% (active); in the test on 786-0 renal, -83.7% (active); in the test with COLO 205 colon it was -81.2% (active); with DU-145 prostate it was 17.8%; in the test with K-562 leukemia it was -37.3% (active); with MALME-3M melanoma, -88.5% (active). For the same compound, the growth in the test on MDA-MB-231 breast is -76.8% (active); with RXF 393 renal it was -85.5% (active); in the test on SF-268 CNS, -18.9% (active); with SF-295 CNS, -62% (active); with SF-539 CNS, -96.1% (active); with UACC-257 melanoma, -69.3% (active). For the same compound, in the test with M14 melanoma, the growth is -64.8% (active).

With `CC(C)(C)Nc1c(-c2cccs2)nc2ncccn12`, the growth was 96.6% in the test with NCI-H23 lung; 90.6% in the test on NCI-H226 lung; 98.7% with NCI-H322M lung; 98.8% with HOP-92 NSCLC; 80.3% in the test on NCI-H522 lung; 98.1% with A549/ATCC NSCLC. Moreover, the growth is 104% with 786-0 renal; 110% with COLO 205 colon; 105% with DU-145 prostate; 86.5% in the test with K-562 leukemia; 99.9% in the test on MALME-3M melanoma; 108% in the test with MDA-MB-231 breast. Besides, the growth in the test with RXF 393 renal was 98.9%; in the test on SF-268 CNS, 97.5%; with SF-295 CNS, 99.5%; in the test on SF-539 CNS it was 97.5%; in the test with UACC-257 melanoma it was 90.5%; with M14 melanoma, 106%.

Take `O=c1[nH]c(-c2ccccc2)nc(CN2CCCCC2)c1O`: the growth in the test with NCI-H23 lung is 103%; in the test with NCI-H226 lung, 108%; in the test with NCI-H322M lung it was 136%; in the test on NCI-H460 lung it was 109%; in the test with HOP-92 NSCLC, 92.8%; in the test on NCI-H522 lung, 116%. Besides, the growth was 111% in the test on A549/ATCC NSCLC; 102% in the test on 786-0 renal; 113% in the test on COLO 205 colon; 113% in the test with DU-145 prostate; 112% in the test with K-562 leukemia; 128% in the test with MALME-3M melanoma. The growth was 102% in the test on MDA-MB-231 breast; 120% in the test with RXF 393 renal; 105% with SF-268 CNS; 121% in the test with SF-295 CNS; 108% with SF-539 CNS; 113% with UACC-257 melanoma. For the same compound, the growth in the test with M14 melanoma is 108%.

Turning to `Cc1ccc(-c2nc(C#N)c(S(=O)(=O)n3nc(-c4ccccc4)cc3N)o2)cc1`, the growth was 97.4% in the test with NCI-H23 lung; 78.3% in the test with NCI-H226 lung; 97.3% in the test with NCI-H322M lung; 109% in the test on NCI-H460 lung; 89.1% in the test with HOP-92 NSCLC; -12% (active) with NCI-H522 lung. Moreover, the growth in the test with A549/ATCC NSCLC is 94.4%; in the test on 786-0 renal, 84%; in the test on COLO 205 colon, -44.1% (active); in the test with DU-145 prostate it was 105%; with K-562 leukemia, 13.3%; with MALME-3M melanoma, -34.9% (active). Moreover, the growth in the test on MDA-MB-231 breast was 89%; in the test with RXF 393 renal, 85%; with SF-268 CNS, 101%; in the test on SF-295 CNS, 104%; in the test on SF-539 CNS it was 97%; in the test with UACC-257 melanoma it was 92.1%. For the same compound, in the test on M14 melanoma, the growth was 83%.

With `C/C(=C\c1ccc(OCC(=O)O)c(Cl)c1Cl)[N+](=O)[O-]`, the growth is 93.2% with NCI-H23 lung; 110% with NCI-H226 lung; 134% in the test on NCI-H322M lung; 110% in the test on NCI-H460 lung; 104% with HOP-92 NSCLC; 83.4% with NCI-H522 lung. Also, the growth with A549/ATCC NSCLC was 93.8%; in the test with 786-0 renal, 117%; with COLO 205 colon, 112%; with DU-145 prostate it was 108%; with K-562 leukemia, 88%; in the test on MALME-3M melanoma, 135%. The growth with MDA-MB-231 breast was 113%; in the test with RXF 393 renal it was 136%; with SF-268 CNS, 95.2%; in the test on SF-295 CNS it was 116%; with SF-539 CNS, 103%; in the test on UACC-257 melanoma it was 90.4%. Also, the growth in the test on M14 melanoma is 102%.
